This is a sample that favours compounds with a hit; in the whole collection about 7.4% have one here.
FLuc modulator: qHTS profiling assay for firefly luciferase inhibitor/activator using purifed enzyme and Km concentrations of substrates (counterscreen for miR-21 project); purified FLuc, Km substrates, luminescence inhibition; Potency, µM (titrated, usually from 57.5 µM), for inactives: at the highest dose activity change, negative = inhibition, actives largely listed as inhibitors; 6.9% of 360,000 active;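 further: plate controls were vehicle for no effect and reference inhibitor for full effect; nearly all actives have a fitted effect of over 55% in size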
Target sequence (P08659 whole entry, looked up): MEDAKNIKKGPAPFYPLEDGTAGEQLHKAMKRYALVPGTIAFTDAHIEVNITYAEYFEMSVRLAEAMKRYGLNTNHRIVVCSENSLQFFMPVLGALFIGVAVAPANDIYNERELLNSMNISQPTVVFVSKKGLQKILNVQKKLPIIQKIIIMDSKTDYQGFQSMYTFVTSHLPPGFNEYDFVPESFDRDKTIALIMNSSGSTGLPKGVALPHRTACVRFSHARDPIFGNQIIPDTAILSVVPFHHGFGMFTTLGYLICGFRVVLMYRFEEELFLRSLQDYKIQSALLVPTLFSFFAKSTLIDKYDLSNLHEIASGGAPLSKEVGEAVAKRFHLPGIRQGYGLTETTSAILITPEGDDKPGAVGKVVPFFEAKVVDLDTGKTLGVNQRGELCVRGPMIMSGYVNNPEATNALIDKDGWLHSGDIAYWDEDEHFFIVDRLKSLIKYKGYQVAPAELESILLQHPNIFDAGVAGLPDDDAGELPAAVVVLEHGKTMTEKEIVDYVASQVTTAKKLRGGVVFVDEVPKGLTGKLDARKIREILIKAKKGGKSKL
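Biochemical qHTS of compounds, final roughly 60 µM downward over six points, against 10 nM purified firefly luciferase using Km concentrations of substrates (10 uM D-luciferin, 10 uM ATP) in Tris acetate pH 7.5 buffer; luminescence output.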
NPC1 promoter act: qHTS Assay for NPC1 Promoter Activators | 2.4% of 320,000 active | Potency, µM (doses to about 9.22 µM), inactives show top-dose activation, most hits filed as activators | Huh7 NPC1 promoter luciferase reporter, 24 h | AID 485313, 2010; further: % of control where 0% means no effect; nearly all actives have a fitted effect of over 60% in size
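Luminescence from an NPC1 promoter-driven luciferase reporter in stably transfected Huh7 cells was measured after 24 h compound treatment at 37 °C, followed by 10 min ambient incubation with luciferase detection reagent.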
ELG1 genotox: qHTS screen for small molecules that induce genotoxicity in human embryonic kidney (HEK293T) cells expressing luciferase-tagged ELG1. HEK293T ELG1-luciferase reporter, luminescence, 16 h. Potency, µM (highest dose often 46 µM), for the others: at the top dose activity change, positive = activation, usual class: activators. 1.3% of 330,000 active. AID 504466, 2011; further: % of control where 0% means no effect; nearly all actives have a fitted effect of over 60% in size
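Cells (2,000/well) expressing the ELG1-luciferase fusion are dosed by pin tool and kept 16 hr at 37 °C, 5% CO2. Signal comes from ONE-Glo luciferase reagent after 30 min at room temperature.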
SMN2 splice enh: qHTS Assay for Enhancers of SMN2 Splice Variant Expression; Potency, µM (top dose mostly 46.1 µM), without a hit: at the top dose activity change, positive = activation, most hits filed as activators; HEK293 SMN2-luciferase splicing reporter, luminescence, 30-36 h; 2.8% of 210,000 active; further: % of control where 0% means no effect; nearly all actives have a fitted effect of over 55% in size
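HEK293 cells carry an SMN2 minigene-luciferase reporter in which exon 7 inclusion puts luciferase in frame. Cells were seeded at 2000 cells/well, attached for 10-12 hours, then exposed to compounds for 30-36 hours at 37C before ONE-Glo luminescence.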
Rab9 prom act: qHTS Assay for Rab9 Promoter Activators; Huh7 Rab9 promoter-luciferase reporter, luminescence, 24 h; Potency, µM (titrated, usually from 9.22 µM), inactives show top-dose activation, negative = inhibition, usual class: activators; 2.8% of 320,000 active; AID 485297, 2010; further: % of control where 0% means no effect; nearly all actives have a fitted effect of over 60% in size
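Promoter activation is measured as luciferase luminescence in Huh7 cells stably transfected with a Rab9 promoter–luciferase construct, following 24 h compound exposure at 37 °C and 10 min reagent incubation at ambient temperature.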
The depositor's hits bear a star; ? = inconclusive; / = not tested or not shown; [ ] = remark or other dose. The call rests on the fitted dose curve; in most records, active means well fitted curve in the direction sought with a large enough effect; inconclusive means small, poorly fitted or top-dose-only effect, or another doubt; inactive means no such curve, though single readings can be large; an effect the other way counts as inactive or inconclusive. Potency means the concentration at half of the fitted maximal effect.

SMILES	FLuc modulator	NPC1 promoter act	ELG1 genotox	SMN2 splice enh	Rab9 prom act
Cc1cccc(-c2noc(CN(C(C)C)S(=O)(=O)c3ccc(Br)cc3)n2)c1	-8%	/	/	-18%	/
Nc1nnc(-c2cccc(F)c2)s1	-19%	3%	7%	/	-3%
CCOCCCNC(=O)C1CCN(c2nc3ccc(Cl)cc3[nH]2)CC1	4%	/	/	/	/
CCCc1ccc(OC(C)C(=O)Nc2sc3c(c2C(=O)OC)CCCCC3)cc1 (configuration not stated)	-14%	/	/	-7%	/
CCCCCCCCC(=O)N/N=C/c1ccccn1	3%	1%	-1%	-2%	-2%
CCN1CCN(C(=O)c2cc(-c3ccco3)nc3ccccc23)CC1	?	1%	2%	/	-3%
Cc1ccc(CCNC(=O)CCc2cn(Cc3ccccc3C)c3ccccc23)cc1	5%	/	/	/	/
O=C(O)Cc1cccc2c(=O)cc(-c3ccccc3)oc12	/	/	/	-8%[9.22 µM]	/
C=CCNc1nc(Nc2ccccc2F)nc(OCC)n1	21µM*	4µM*	19%	11µM*	4µM*
C=CCNc1nc2c(c(=O)n(C)c(=O)n2C)n1Cc1ccc(F)cc1	0%	-11%	21µM*	-86%	-28%
O=C(NCc1ccccc1)c1ccc2c(=O)[nH]c3c(C(=O)NCC4CCCO4)sc(=S)n3c2c1 (configuration not stated)	27µM*	-4%	-5%	18%	5%
N#Cc1ccccc1NS(=O)(=O)c1ccc(N2CCCCS2(=O)=O)cc1	-5%	/	/	/	/
Cc1ccc(NC(=O)c2ccc(C)cc2)cc1	0.85µM*	0.45µM*	?	/	0.25µM*
CN=c1scc(-c2ccco2)n1/N=C/c1ccc(O)c(O)c1	0.67µM*	-15%	?	7.9µM*	-25%
COc1ccc(/C(C)=N\NC(=O)CSc2nnc(C)s2)cc1	-17%	-1%	4%	1%	0%
CSc1nc2ccc(NC(=O)c3ccc(=O)[nH]c3)cc2s1	?	1%	14%	/	12%
COc1ccc2nc(NC(=O)CN3C(=O)NC4(CCCCC4)C3=O)sc2c1	15µM*	2%	-3%	/	22%
COc1ccc(C(=O)NNC2=CC(=O)CC(C)(C)C2)cc1	2%	-11%	3%	-7%[1.84 µM]	-1%
Cc1ccc(NC(=O)C2CCCN(c3ncnc4onc(C)c34)C2)c(Cl)c1 (configuration not stated)	5%	/	/	/	/
CC1(C)C=Cc2cc3ccc(=O)oc3cc2O1	11µM*	?	?	14µM*	?
O=C(O)c1ccc(NC(=O)c2cn(-c3ccccc3)nc2-c2cccc(Cl)c2)cc1	3.8µM*	-6%	-1%	/	-1%
Cc1cc(N)n(-c2cc(C)c3ccccc3n2)n1	2.7µM*	-4%	?	11µM*	?
NC(=O)c1cc([N+](=O)[O-])ccc1NCc1cccc2ccccc12	-12%	-3%	4%	/	-3%
COC(=O)c1ccccc1NC(=O)Nc1cccnc1	15µM*	11%	0%	9%	4%
CCN(c1ccc(NC(=O)COC(=O)c2cc3ccccc3oc2=O)cc1)C(C)C	?	-11%	-1%	-4%	-2%
SMILES	FLuc modulator	NPC1 promoter act	ELG1 genotox	SMN2 splice enh	Rab9 prom act
CN1CCN(C(=S)Nc2ccc(Cl)cc2Cl)CC1	-15%	6%	0%	-38%	14%
COc1ccc(NC(=O)COc2ccc(C)cc2)c([N+](=O)[O-])c1	?	2.8µM*	21µM*	0%	?
Cc1cc(-c2n[nH]c(=S)n2/N=C/C=C/c2ccccc2)n[nH]1	-19%	-6%	1%	-10%	-2%
COc1ccc(Nc2nc(-c3ccc(OC)cc3)cs2)cc1	?	3.2µM*	?	?	1.6µM*
Cc1ccc(N/C=C2\CCCCC2=O)c(C)c1	?	-2%	4%	-6%	-2%
COc1ccc(-n2ncc3c(Nc4cccc(C)c4)ncnc32)cc1	11µM*	2.8µM*	?	?	4µM*
Cc1ccc(C2NC(=O)c3c(sc4c3CCN(C)C4)N2)s1 (configuration not stated)	12µM*	?	3%	-15%	?
Cc1ccc(C(=O)Oc2oc(-c3ccccc3)nc2C=Nc2ccc(N(C)C)cc2)cc1	13µM*	?	?	8.9µM*	?
CCC(C)N(C(=O)COC(=O)Cc1n[nH]c(=O)c2ccccc12)C1CCS(=O)(=O)C1 (configuration not stated)	1%	-1%	0%	-5%	-1%
Cc1ccc(C(=O)Nc2cccc(C(=O)O)c2)cc1S(=O)(=O)N1CCCC1	0.095µM*	/	/	11µM*	/
O=C(OCC(=O)N1CCc2ccccc21)c1ccccc1	9.5µM*	-1%	?	2%	6%
O=C(N/N=C/c1cccc(OC(=O)c2ccco2)c1)c1ccc(F)cc1	3.8µM*	0%	?	7%	-4%
O=C(NN=Cc1ccccc1Cl)c1ccc(-n2cnnn2)cc1	/	/	3%	/	/
Cc1cccc(C(=O)NNC2=CC(=O)CC(C)(C)C2)c1O	11µM*	25%	?	/	?
N#Cc1ccccc1CSc1nnc(-c2ccc(Br)cc2)o1	1.2µM*	/	/	?	/
Cc1ccc(Nc2ncnc3sc(C)c(C)c23)cc1	21µM*	0%	?	?	29%
Cc1c(C(=O)NCc2cccnc2)sc2nc(-c3ccccc3)cn12	24µM*	23%	?	/	?
COc1ccc(CNC(=O)c2cc3c(=O)[nH]c4ccccc4c3n2C)c(OC)c1	-7%	/	/	3%	/
O=C(N/N=C/c1cc(Cl)ccc1O)c1ccccc1Br	?	-25%	16%	/	-24%
Cc1ccc2nc(SCC(=O)Nc3ccc(C#N)cc3)[nH]c2c1	-8%	/	/	-11%	/
CC(=O)Nc1ccc(C(=O)Nc2ccc3c(c2)OCO3)cc1	?	16%	13%	3%	24%
CC(=O)Nc1ccc(S(=O)(=O)NCc2cn3ccsc3n2)cc1	-1%	-2%	1%	5%	-5%
CCOC(=O)c1cccc(NC(=O)c2ccc3nc(Cc4ccccc4)oc3c2)c1	-17%	/	/	/	/
O=C(O)/C(=C\c1ccc(Br)cc1)NC(=O)c1cccs1	4%	-5%	2%	/	1%
CCCC(=O)Nc1ccc(NC(=O)c2ccco2)c(OC)c1	15µM*	?	?	?	?
CCCn1c(C)cc(/C=C(\C#N)C(=O)OCC(=O)Nc2cccc(OC)c2)c1C	?	-6%	-1%	-12%	-7%
COc1ccc(-c2cc(C(=O)N3CCN(c4cccc(C)c4C)CC3)c3ccccc3n2)cc1OC	?	-1%	-35%	/	-3%
Cc1ccc(-c2noc(CSc3nc(N)cc(N)n3)n2)cc1	15µM*	2.8µM*	13%	?	2.2µM*
Cc1nc2nc(SCC(=O)NCCc3ccc(Cl)cc3)nn2c(C)c1Cc1c(F)cccc1Cl	-13%	/	/	/	/
COC(=O)c1ccc(C(=O)NC(=S)Nc2nc3c(s2)CC(C)CC3)cc1 (configuration not stated)	-9%	20%	12%	16µM*	3%
